High-throughput results from PubChem.
The list is not random: actives were taken first. Their share in the collection is about 5.2%.
Sfp inh = inhibitors of Bacillus subtilis Sfp phosphopantetheinyl transferase; Q9F4F7; Biochemical Sfp PPTase activity, qHTS; Potency, µM, hits mostly inhibitors; hit rate 3.5% among 310,000;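 also: the enzyme is Sfp with the accession as filed and its product quenches rhodamine fluorescence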
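Step 1, compound plus 15 nM Sfp-PPTase, 15 min, room temperature. Step 2, add rhodamine-CoA (5 uM) and BHQ-2-YbbR (12.5 uM). Step 3, read 525/598 nm fluorescence at 0 and 30 min.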
FBPA coupling cs = inhibits coupling enzyme system, counter-screen for aldolase hits; coupling enzyme system counterscreen, AmpLite Red fluorescence; activity change, negative = inhibition, % at 58.2 µM, hits read low; hit rate 0.67% among 290,000; AID 2472; in the data active = activity change below about -30%
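First, compound is pin-transferred into glyceraldehyde-3-phosphate coupling-enzyme reagent at 57.5 uM final and held 10 min at RT. Next, substrate, coupling system and AmpLite Red are added. After 20 min RT, fluorescence (525/598 nm) is read.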
Tau FP inhib = inhibitors of human tau fibril formation; P10636; K18 P301L tau heparin fibrillization, Alexa594 FP, 6 h; Potency, µM (top dose mostly 57.7 µM), most hits filed as inhibitors; hit rate 0.39% among 280,000; AID 1468; also: nearly all actives have a fitted effect of over 55% in size
Target sequence (P10636 561-689 P618L limits assumed): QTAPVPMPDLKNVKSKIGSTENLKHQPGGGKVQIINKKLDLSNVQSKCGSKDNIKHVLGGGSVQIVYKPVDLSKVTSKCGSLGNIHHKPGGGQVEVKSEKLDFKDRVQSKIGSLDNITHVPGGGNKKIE
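Read-out: fluorescence polarization of Alexa 594-labeled tau (0.24 uM), 555 nm excitation, 632 nm emission. Mixtures held 15 uM unlabeled K18 P301L, compound and 20 uM heparin, pH 7 acetate buffer, incubated 6 hr at 37 C.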
Tau fibril ThT = inhibitors of human tau fibril formation, thioflavin T binding; P10636; recombinant tau K18 P301L, heparin-induced fibrillization, ThT fluorescence; Potency, µM (doses to about 57.4 µM), actives largely listed as inhibitors; hit rate 2.1% among 270,000; AID 1460; also: nearly all actives have a fitted effect of over 55% in size
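K18 P301L tau (15 uM + 0.24 uM Alexa 594-tagged), heparin 20 uM, NaOAc pH 7, 6 h 37 C; ThT 30 uM, 1 h RT, ex 450/em 510 nm.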
Tau fluor counter = counter-screen for tau fibril formation inhibitors | AID 1463 | Potency, µM (titrated, usually from 57.7 µM) | hit rate 0.93% among 280,000 | tau K18 P301L (four-repeat tau fragment) Alexa594 fluorescence, heparin fibrillization; also: nearly all actives have a fitted effect of over 55% in size
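Human K18 P301L tau (15 uM unlabeled plus 0.24 uM Alexa 594-labeled, final) in 100 mM sodium acetate pH 7 was mixed with compound and 20 uM heparin and incubated 6 hr at 37 C.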
Hits are given with their value; n = inactive; u = inconclusive; x = no result shown; [ ] = another dose, or the depositor's remark. Unless noted, calls follow the shape of the dose curve; as a rule, active = well fitted curve in the direction sought with a large enough effect; inconclusive = small, poorly fitted or top-dose-only effect, or another doubt; inactive = no such curve, though single readings can be large; an effect the other way counts as inactive or inconclusive.

SMILES	Sfp inh	FBPA coupling cs	Tau FP inhib	Tau fibril ThT	Tau fluor counter
Cc1cc(C)cc(N2C(=O)CC(Sc3nnnn3-c3ccccc3)C2=O)c1 (stereo not given)	n	x	n	u	n
CCOC(=O)C1=C(C)n2c(s/c(=C/c3cccc([N+](=O)[O-])c3)c2=O)=NC1c1ccc(O)c(OC)c1 (stereo not given)	n	n	n	14µM	u
CN(C)c1nc(NS(=O)(=O)c2ccc(Cl)cc2)nc(N(C)C)n1	n	-32	n	n	n
COc1ccccc1/C=N/Nc1nncc2ccccc12	u	n	n	n	n
COc1ccc(NC(=O)c2c(NCc3cccc(OC)c3)sc3c2CCCC3)cc1	x	x	n	u	u
Cc1cccc(C(=O)Nc2nnc(SCc3cc(=O)n4cccc(C)c4n3)s2)c1	x	x	n	n	n
O=C(CCOc1ccccc1)N(Cc1cccnc1)c1nc2c(F)cc(F)cc2s1	x	x	n	n	n
COc1ccc(/C=N/OCC(=O)N=Nc2c(O)[nH]c3ccc(Br)cc23)cc1OC	n	n	u	18µM	u
CS(=O)(=O)Nc1ccc(C2=NN(S(=O)(=O)c3ccc(F)cc3)C(c3ccco3)C2)cc1 (stereo not given)	50µM	n	n	n	u
CC(C)(C)c1ccc(NC(=O)COC(=O)c2ccc(NS(=O)(=O)c3ccc(F)c(F)c3)cc2)cc1	n	n	28µM	n	u
Cc1ccc(CO/N=C/c2c(O)cc(C)oc2=O)cc1	n	n	n	n	n
CCCNC(=O)Cn1nc(-c2ccc(C)c(C)c2)c2cnc3ccc(F)cc3c21	x	x	n	u	n
COc1cc2ccccc2cc1C(=O)Nc1ccc2oc(-c3ccc(Cl)cc3)nc2c1	x	x	n	u	n
CCN(CC)S(=O)(=O)c1ccc(N/N=C(\C)c2ccc3c(c2)OCO3)c([N+](=O)[O-])c1	n	n	n	n	n
CN(C)CCCNc1cc(C(C)(C)C)nc2c(-c3ccc(Cl)cc3)cnn12	31.6µM	n	n	u	15.8µM[quencher]
COc1ccc(NC(=O)N2CCc3nc(-c4ccccc4)c4c(c3C2)CO[C@@H](C)C4)cc1	n	n	n[11.6 µM]	n[11.5 µM]	n[11.6 µM]
CC(=S)/C=C1\Sc2ccccc2N1C	45µM	n	n	14µM	n
Cc1cccc(NC(=O)c2c(NC(=O)c3ccccc3)sc3c2CCCC3)c1	x	x	u	10µM	u
CN(C)c1nc(=NCc2ccco2)ss1	0.5µM	-56	14µM	8.9µM	n
O=C(Cn1cc(SCc2ccccc2F)c2ccccc21)N1CCCCCC1	x	x	n	u	u
Cc1ccccc1Oc1cc(NC(=O)CCCn2nc(C)c([N+](=O)[O-])c2C)cc([N+](=O)[O-])c1	n	n	n	n	u
O=C(CNc1ccc2c(c1)OCO2)N/N=C\c1cn(Cc2ccccc2)c2ccccc12	n	n	n	u	10µM[quencher]
COc1ccc(C(=O)Cc2nnc(C)s2)c(OC)c1	u	-34	n	u	n
Cc1ccccc1CNC(=O)c1oc2c(c1C)-c1[nH]ncc1CC2	x	x	u	n	u
COC(=O)/C=C1\S/C(=N\N=C\CC(=O)OC)NC1=O	u	n	n	7.08µM	n
SMILES	Sfp inh	FBPA coupling cs	Tau FP inhib	Tau fibril ThT	Tau fluor counter
CCN1CCN(c2oc(-c3ccc(COc4ccc(C)cc4)o3)nc2C#N)CC1	x	x	n	u	u
CN1CCc2c(sc3c2C(=O)NC(c2ccco2)N3)C1 (stereo not given)	n	n	u	u	n
C/C(=N\Nc1cccc2cccnc12)c1ccc[nH]1	n	n	n	4.5µM	u
O=S1(=O)C=C(Sc2nnc(-c3ccccc3)o2)c2ccccc21	16µM	n	u	u	n
CC(NC(=O)CN(c1ccc(Cl)cc1Cl)S(=O)(=O)c1ccccc1)c1ccccc1 (stereo not given)	x	x	n	n	n
COc1ccccc1-c1cc(NCc2cnc(C)cn2)ncn1	50µM	n	x	x	x
COc1ccc2c(c1OC)C(Cc1ccccc1)N1CCc3cc4c(cc3C1C2)OCO4 (stereo not given)	56µM	n	u	16µM	u
O=C(NC(=S)N1CCCc2ccccc21)c1ccc([N+](=O)[O-])cc1	15.8µM	n	n	u	n
CC(=O)N=Cc1c(C)c(C#N)c(=O)n(C)c1O	u	-51	n	u	n
Cc1ccc(NC(=O)c2ccc(CSc3ccccn3)cc2)c(O)c1	n	n	n	u	17.8µM[quencher]
COc1ccc(-c2nc(CN3CCC(C(=O)NCCCOC(C)C)CC3)c(C)o2)cc1OC	x	x	n	n	n
COC(=O)[C@@H](NC(=O)N1CCc2nc(-c3ccc(OC)cc3C)c3c(c2C1)CO[C@@H](c1ccccc1)C3)C(C)C	n	n	n[11.6 µM]	n[11.5 µM]	n[11.6 µM]
CCN1/C(=C/C=C/C=C/C=C/c2sc3ccccc3[n+]2CC)Sc2ccccc21	50µM	n	x	x	x
CCn1cc(C(=O)NCc2ccccc2)c(=O)c2cc(S(=O)(=O)N3CCCCCC3)ccc21	x	x	n	n	n
Cc1ccc(/C=C/C(=O)NCc2ccco2)o1	32µM	n	u	u	n
CCN1CCN(c2nc(C)nc3c2sc(=S)n3C)CC1	2.82µM	n	n	u	n
CCc1nn2c(-c3ccccc3OC)ccnc2c1-c1ccccc1	x	x	n	u	n
CCN(CC)C(=O)[C@@]1(c2ccccc2)C[C@@H]1CN	n	x	x	x	x
CCc1ccc(NS(=O)(=O)c2ccc3[nH]cc(C(=O)NCC4CCCO4)c(=O)c3c2)cc1 (stereo not given)	n	n	u	u	u
Cc1cccc(OCCSc2nnc(-c3cccs3)o2)c1	x	x	n	u	n
COc1cccc(-n2c(C)c3c(OC)cccc(=O)c3c2C)c1	50µM	n	u	25µM	n
CC(C)C[C@H](NC(=O)[C@H](Cc1cnc[nH]1)NC(=O)[C@@H](N)Cc1cnc[nH]1)C(=O)NCC(=O)NCC(=O)N[C@@H](C)C(=O)N[C@@H](CCCCN)C(=O)N[C@@H](CCC(N)=O)C(=O)N[C@@H](C)C(=O)NCC(=O)N[C@@H](CC(=O)O)C(=O)N[C@H](C(=O)O)C(C)C	n	n	x	x	x
CC(=O)N(Cc1ccc(F)cc1)C1=C(NCCc2ccccc2)C(=O)c2ccccc2C1=O	n	-47	u	28µM	u
C/C(=C\c1cccc(Cl)c1Cl)C(=O)c1c(C)cc(C)[nH]c1=O	n	n	x	x	x
COC(=O)C1=C(O)/C(=C\c2ccc(CNS(=O)(=O)c3ccccc3)o2)N=C1C	50µM	n	u	14µM	u
SMILES	Sfp inh	FBPA coupling cs	Tau FP inhib	Tau fibril ThT	Tau fluor counter
CC1Cc2cc(/C(O)=C3/C(=O)C(=O)N(Cc4ccco4)C3c3cccs3)ccc2O1 (stereo not given)	28.2µM	n	n	n	n
COc1cc(/C=N/Nc2ccc(S(N)(=O)=O)cc2[N+](=O)[O-])cc(OC)c1O	n	n	n	1.8µM	u
COc1ccc(/C=N\Nc2ccc([N+](=O)[O-])cc2[N+](=O)[O-])c(C(=O)O)c1OC	79µM	n	n	14µM	n
CC(NC(=O)c1nn(C)c2c1CSc1ccccc1-2)c1ccccc1 (stereo not given)	x	x	n	n	n
Brc1ccc(Oc2nsnc2N2CCOCC2)cc1	u	n	n	n	n
Cc1ccc(CN2C(=O)c3ccccc3Sc3ccc(C(=O)NC4CCCCC4)cc32)cc1	x	x	n	n	n
Cc1ccc(N2C(=O)C(Cl)=C(N3CCN(C)CC3)C2=O)c(C)c1	n	n	25.1µM	14.1µM	u
C=C1C(=O)OC2CC1C(OC(C)=O)CC(C)=CCCC(C)=CCC[C@@]2(C)O (stereo not given in full)	n	n	n	u	n
